This is part of a sample that, as a whole, favours compounds with a hit. Of some 83,000 tested, about 20% had one in any assay.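 Assay: single dose, 48 h. Readout: percent growth (0 = no net growth; negative = cell death). Active: <10.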 Calls of active or inactive are those of the source.
Columns and labels:
Assay in all cases: NCI-60 one-dose screen, 48 h (100 = growth as untreated, 0 = no growth, -100 = all killed)
Conditions in all cases: 10 µM
HT29 colon = system: HT29 colon
SNB-75 CNS = system: SNB-75 CNS
SNB-19 CNS = system: SNB-19 CNS
U251 CNS = system: U251 CNS
PC-3 prostate = system: PC-3 prostate
SK-MEL-5 melanoma = system: SK-MEL-5 melanoma
UACC-62 melanoma = system: UACC-62 melanoma
LOX IMVI melanoma = system: LOX IMVI melanoma
SK-MEL-28 melanoma = system: SK-MEL-28 melanoma
SK-MEL-2 melanoma = system: SK-MEL-2 melanoma

Measured: growth

COc1ccccc1CNCCCN1C(=O)c2ccc3c4c(ccc(c24)C1=O)C(=O)N(CCCN)C3=O
inactive: SNB-75 CNS 39.3%
active: HT29 colon -51.1% | SNB-19 CNS -5.76% | U251 CNS -46.6% | PC-3 prostate -8.32% | SK-MEL-5 melanoma -97.5% | UACC-62 melanoma -90.2% | LOX IMVI melanoma -61% | SK-MEL-28 melanoma 5.1% | SK-MEL-2 melanoma -57.3%

COc1cc(Cl)cc(-c2nn(-c3cccc(NC(=O)Nc4ccc(Cl)c(C(F)(F)F)c4)c3)cc2-c2ccncc2)c1
inactive: SNB-75 CNS 14.5% | SNB-19 CNS 28.1% | SK-MEL-28 melanoma 23.6%
active: HT29 colon 5.57% | U251 CNS -48.3% | PC-3 prostate -13% | SK-MEL-5 melanoma -71.2% | UACC-62 melanoma 6.62% | LOX IMVI melanoma 4.81% | SK-MEL-2 melanoma -34%

COc1cc2cc3c(nc2cc1OC)CCN3Cc1ccc(NC(=O)Nc2ccc(F)cc2F)cc1
inactive: HT29 colon 103% | SNB-75 CNS 86.4% | SNB-19 CNS 76.8% | U251 CNS 91.8% | PC-3 prostate 68.8% | SK-MEL-5 melanoma 86.1% | UACC-62 melanoma 69% | LOX IMVI melanoma 88.6% | SK-MEL-28 melanoma 95.7% | SK-MEL-2 melanoma 88.2%

COc1cc2cc3c(nc2cc1OC)CCN3Cc1ccc(NC(=O)Nc2cc(C(F)(F)F)cc(C(F)(F)F)c2)cc1
inactive: HT29 colon 76.7% | SNB-75 CNS 69.1% | SNB-19 CNS 71.9% | U251 CNS 64.1% | PC-3 prostate 39.6% | SK-MEL-5 melanoma 89.9% | UACC-62 melanoma 80.7% | LOX IMVI melanoma 75.4% | SK-MEL-28 melanoma 98.5% | SK-MEL-2 melanoma 80.2%

COc1cc(Nc2ccnc(NCCNc3ccnc4cc(Cl)ccc34)n2)cc(OC)c1
inactive: SNB-75 CNS 68.7% | SNB-19 CNS 64.2% | PC-3 prostate 46.5% | UACC-62 melanoma 51.1% | SK-MEL-2 melanoma 48.7%
active: HT29 colon 1.76% | U251 CNS 9.32% | SK-MEL-5 melanoma -92.8% | LOX IMVI melanoma -37.2% | SK-MEL-28 melanoma -94.9%

Clc1ccc(Nc2ccnc(NCCNc3ccnc4cc(Cl)ccc34)n2)cc1
active: HT29 colon -37.4% | SNB-75 CNS 4.36% | U251 CNS -48% | SK-MEL-5 melanoma -100% | UACC-62 melanoma -79.5% | LOX IMVI melanoma -79.5% | SK-MEL-28 melanoma -100% | SK-MEL-2 melanoma -76.1%
inactive: SNB-19 CNS 69.6% | PC-3 prostate 14.7%

COc1ccc(-c2ccc3cc(C(=O)Nc4ccc(O)c(C(=O)/C=C/c5cc(OC)c(OC)c(OC)c5)c4)ccc3c2)cc1
inactive: HT29 colon 95.3% | SNB-75 CNS 94% | SNB-19 CNS 96.1% | U251 CNS 92.6% | PC-3 prostate 65.5% | SK-MEL-5 melanoma 72.6% | UACC-62 melanoma 71.1% | LOX IMVI melanoma 81.3% | SK-MEL-28 melanoma 106% | SK-MEL-2 melanoma 99.5%

O=c1cc(-c2ccccc2)[nH]n1-c1nc2ccccc2[nH]1
inactive: HT29 colon 87.1% | SNB-75 CNS 64.4% | SNB-19 CNS 53.1% | U251 CNS 31.7% | PC-3 prostate 56.6% | SK-MEL-5 melanoma 34.1% | UACC-62 melanoma 36.5% | LOX IMVI melanoma 27.8% | SK-MEL-28 melanoma 74.1% | SK-MEL-2 melanoma 68.5%

Cc1cccc(NC2=C(C#N)C(=O)NC3(CCCC3)S2)c1
inactive: HT29 colon 103% | SNB-75 CNS 90.7% | SNB-19 CNS 94.2% | U251 CNS 97.4% | PC-3 prostate 105% | SK-MEL-5 melanoma 95.7% | UACC-62 melanoma 98.7% | LOX IMVI melanoma 96.5% | SK-MEL-28 melanoma 105% | SK-MEL-2 melanoma 98.2%

COc1cc(-c2cc(/C=C/C(=O)c3ccc(N)cc3)[nH]n2)cc(OC)c1OC
inactive: SNB-19 CNS 36.6% | PC-3 prostate 11.1% | SK-MEL-5 melanoma 11.8% | UACC-62 melanoma 20.6% | SK-MEL-2 melanoma 28.6%
active: HT29 colon 2.34% | SNB-75 CNS 8.6% | U251 CNS -58.4% | LOX IMVI melanoma -52.3% | SK-MEL-28 melanoma 6.59%

N=C(N)c1ccc(-c2ccc(-c3ccco3)o2)cc1
active: HT29 colon 5.15%
inactive: SNB-75 CNS 22.2% | SNB-19 CNS 68.4% | U251 CNS 53.5% | PC-3 prostate 59.8% | SK-MEL-5 melanoma 76% | UACC-62 melanoma 95.9% | LOX IMVI melanoma 56.9% | SK-MEL-28 melanoma 75.1% | SK-MEL-2 melanoma 108%

COc1cc(NC(=O)CCSc2nc3ccc(Cl)cc3c(=O)n2Cc2ccccc2)cc(OC)c1OC
inactive: HT29 colon 76.2% | SNB-75 CNS 36.6% | SNB-19 CNS 92.1% | U251 CNS 70.2% | PC-3 prostate 43.4% | SK-MEL-5 melanoma 74.8% | UACC-62 melanoma 53.4% | LOX IMVI melanoma 91.1% | SK-MEL-28 melanoma 70.7% | SK-MEL-2 melanoma 73.7%

N=c1c2c(-c3ccccc3)c(-c3ccccc3)n(Cc3ccccc3)c2ncn1CCCO
inactive: SNB-75 CNS 39.7% | SNB-19 CNS 48.3% | U251 CNS 24.5% | PC-3 prostate 33.8% | UACC-62 melanoma 44.2% | LOX IMVI melanoma 13% | SK-MEL-28 melanoma 49.8% | SK-MEL-2 melanoma 47%
active: HT29 colon 0.266% | SK-MEL-5 melanoma -4.56%

O=C(Nc1ccncc1)C(=O)c1cn(S(=O)(=O)c2cc(Cl)cc(Cl)c2)c2ccccc12
inactive: HT29 colon 42.4% | SNB-75 CNS 59.6% | SNB-19 CNS 82.4% | U251 CNS 58.1% | PC-3 prostate 63.9% | SK-MEL-5 melanoma 62.7% | UACC-62 melanoma 57.4% | LOX IMVI melanoma 48% | SK-MEL-28 melanoma 78.4% | SK-MEL-2 melanoma 61.7%

N=c1nc(N)ncn1-c1ccccc1
inactive: HT29 colon 96.4% | SNB-75 CNS 86.5% | SNB-19 CNS 98.2% | U251 CNS 95.1% | PC-3 prostate 96.8% | SK-MEL-5 melanoma 102% | UACC-62 melanoma 93.5% | LOX IMVI melanoma 94.9% | SK-MEL-28 melanoma 98.6% | SK-MEL-2 melanoma 106%

O=C(O)C(SC(C(=O)O)c1ccccc1)c1ccccc1 (stereo not given)
inactive: HT29 colon 103% | SNB-75 CNS 85.6% | SNB-19 CNS 104% | U251 CNS 98.8% | PC-3 prostate 105% | SK-MEL-5 melanoma 111% | UACC-62 melanoma 95.5% | LOX IMVI melanoma 99.4% | SK-MEL-28 melanoma 102% | SK-MEL-2 melanoma 103%

COC(=O)C(=C\c1ccc2c(c1)OCO2)/C(=C/c1ccc2c(c1)OCO2)C(=O)OC
inactive: HT29 colon 88.9% | SNB-75 CNS 87.7% | SNB-19 CNS 106% | U251 CNS 98.5% | PC-3 prostate 93.8% | SK-MEL-5 melanoma 101% | UACC-62 melanoma 98.6% | LOX IMVI melanoma 90.8% | SK-MEL-28 melanoma 103% | SK-MEL-2 melanoma 102%

CN(C)CC(O)c1ccc2cc(Br)c3ccccc3c2c1 (stereo not given)
inactive: HT29 colon 22% | SNB-75 CNS 41.8% | SNB-19 CNS 64.7% | U251 CNS 56.4% | PC-3 prostate 49% | SK-MEL-5 melanoma 62.3% | LOX IMVI melanoma 28.9% | SK-MEL-28 melanoma 32.7% | SK-MEL-2 melanoma 102%
active: UACC-62 melanoma -64.8%

Oc1[nH]c2ccc(Cl)cc2c1/C=c1/ccc2c(c1)N=C(c1cc(F)cc(F)c1)N=2
inactive: HT29 colon 22.7% | SNB-75 CNS 11% | SNB-19 CNS 77% | U251 CNS 73.9% | PC-3 prostate 62.6% | SK-MEL-5 melanoma 35.5% | UACC-62 melanoma 44.8% | LOX IMVI melanoma 47.2% | SK-MEL-28 melanoma 65.4% | SK-MEL-2 melanoma 54.8%

COc1ccc(Nc2cc(C)nc(NCCCNc3ccnc4cc(Cl)ccc34)n2)cc1
active: HT29 colon -70.2% | SNB-75 CNS -82.5% | SNB-19 CNS 6.85% | U251 CNS -88.8% | PC-3 prostate 7.12% | SK-MEL-5 melanoma -100% | UACC-62 melanoma -89.8% | LOX IMVI melanoma -80% | SK-MEL-28 melanoma -100% | SK-MEL-2 melanoma -94.6%

O=C(Nc1cccc(Br)c1)c1cc(=O)[nH]c2ccccc12
inactive: HT29 colon 107% | SNB-75 CNS 70.6% | SNB-19 CNS 97.9% | U251 CNS 91.5% | PC-3 prostate 79.2% | SK-MEL-5 melanoma 95.5% | UACC-62 melanoma 80.9% | LOX IMVI melanoma 89.3% | SK-MEL-28 melanoma 107% | SK-MEL-2 melanoma 56.6%

CCN(CC)Cc1cc(Nc2ccnc3cc(Cl)ccc23)ccc1OC
inactive: HT29 colon 33.7% | SNB-75 CNS 86.8% | SNB-19 CNS 94.1% | U251 CNS 82% | PC-3 prostate 66.7% | SK-MEL-5 melanoma 91.6% | UACC-62 melanoma 104% | LOX IMVI melanoma 47.7% | SK-MEL-28 melanoma 108% | SK-MEL-2 melanoma 116%

Nc1c(C(=O)Nc2cccc(Br)c2)sc2nc3c(cc12)C(O)CCC3 (stereo not given)
inactive: SNB-75 CNS 31.2% | SNB-19 CNS 62.2% | U251 CNS 19.3% | PC-3 prostate 23% | SK-MEL-5 melanoma 31.6% | UACC-62 melanoma 48.9% | LOX IMVI melanoma 46.2% | SK-MEL-28 melanoma 63.2% | SK-MEL-2 melanoma 58.7%
active: HT29 colon 5.13%

COc1cc(-c2cc(/C=C/C(=O)c3ccc4c(c3)OCO4)[nH]n2)cc(OC)c1OC
inactive: HT29 colon 43% | SNB-75 CNS 69.7% | SNB-19 CNS 66.5% | U251 CNS 43% | PC-3 prostate 59% | SK-MEL-5 melanoma 95.9% | UACC-62 melanoma 78.9% | LOX IMVI melanoma 42.8% | SK-MEL-28 melanoma 94.3% | SK-MEL-2 melanoma 100%

N=C(N)c1ccc(-c2ccc(-c3ccccc3)o2)nc1
inactive: HT29 colon 19.3% | SNB-75 CNS 38.5% | SNB-19 CNS 82.7% | U251 CNS 83.6% | PC-3 prostate 71.7% | SK-MEL-5 melanoma 86.1% | UACC-62 melanoma 103% | LOX IMVI melanoma 83.4% | SK-MEL-28 melanoma 96.2% | SK-MEL-2 melanoma 109%

COc1ccc(-c2csc(NC(=O)CSc3nc(C)c(-c4ccccc4)n3Nc3ccccc3)n2)cc1
inactive: HT29 colon 67.7% | SNB-75 CNS 49% | SNB-19 CNS 82.7% | U251 CNS 61.7% | PC-3 prostate 34% | SK-MEL-5 melanoma 54.4% | UACC-62 melanoma 47% | LOX IMVI melanoma 36.8% | SK-MEL-28 melanoma 89.6% | SK-MEL-2 melanoma 82%

CC(C)(C)c1ccc(N2CSC(=S)N(c3ccc(C(C)(C)C)cc3)C2)cc1
inactive: HT29 colon 105% | SNB-75 CNS 76.1% | SNB-19 CNS 95.4% | U251 CNS 100% | PC-3 prostate 73.8% | SK-MEL-5 melanoma 96.3% | UACC-62 melanoma 94.9% | LOX IMVI melanoma 101% | SK-MEL-28 melanoma 105% | SK-MEL-2 melanoma 101%
